# Laboratory results published in PubChem BioAssay (NCI).
# Values joined by “and” are separate entries in the source; they are usually repeats but may differ in a detail not shown here. Identical values can stand only once. The panel holds about 83,000 compounds, 20% with a hit somewhere; the sample as a whole holds those more often.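 Testing used 96-well plates and a 48-hour single-concentration exposure. Example: -40 means 40% of the starting cells died.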 Active and inactive are the calls of the source.
# Tested on: HL-60(TB) leukemia
# Experiment: NCI-60 one-dose screen, 48 h (100 = growth as untreated, 0 = no growth, -100 = all killed)
# Settings: 10 µM
# Protocol: Growth inhibition of the HL-60(TB) human tumor cell line is measured as a screen for anti-cancer activity. Cells are grown in 96 well plates and exposed to the test compound for 48 hours. Compounds are tested at a single concentration, which is 10^-5 M for most compounds. The reported endpoint is percent growth (GI% or GIPRCNT), where numbers from 0 - 100% represent growth inhibition, and numbers from -100% - 0 represent cell death. For example, a value of 40 represents 60% growth inhibition. A value of 0 means no net growth occurred over the course of the experiment. A value of -40 indicates 40% of cells at the beginning of the experiment died by the end of the experiment. A value of -100 means all cells are dead at the end of the experiment.
# NCI-60 Human Tumor Cell Lines Screen was performed using the standard one-dose NCI protocol, which is described in more detail at https://dtp.cancer.gov/discovery_development/nci-60/default.htm.
# Compounds with GIPRCNT values below 10 were considered active. Activity score was based on GIPRCNT using the following formula: […]
# Score is 0 for GIPRCNT values of 100 or above, 50 for GIPRCNT values of 0, and 100 for GIPRCNT values of -100.
row,Structure (SMILES),growth
1,CC(=O)/C=C/c1ccc(OCc2ccc(C(C)(C)C)cc2)cc1,59.5% (inactive)

# Same assay, conditions: 10 µM unless noted
row,Structure (SMILES),growth
1,O=c1[nH]c2ccccc2cc1-c1nc2ccc(Cl)cc2[nH]1,-26.1% (active)
2,N#CCCn1cnc2c(N)ncnc21,98.6% (inactive)
3,COc1cc(C(=O)NN=C2c3ccccc3-c3ccccc32)cc(OC)c1OC,11.4% (inactive)
4,CCCCN(CCCC)CCCOC(=O)c1ccc(N)cc1,76.4% (inactive)
5,O=C1c2ccccc2C(=O)c2c1ccc(C(Br)Br)c2Cl,-9.24% (active)
6,COC(=O)/C=C/c1cc(OC(C)=O)c2c(c1)[C@@H](C(=O)OC)[C@H](c1ccc(OC(C)=O)c(OC(C)=O)c1)O2,-42.8% (active)
7,Cn1c2nc3ccccc3c-2nc2ccccc21,88.8% (inactive) and 55.2% (inactive)
8,CCNC(=O)c1[nH]cc(-c2ccccc2)c1-c1cc(OC)c2c(c1OC)OCO2,94.7% (inactive)
9,Cc1ccc2[nH]c3ccccc3c2c1,99.7% (inactive)
10,CC1CCCC(=O)O1 (stereo not given),102% (inactive) and 119% (inactive)
11,O=C(O)c1ccc(S(=O)(=O)O)cc1,115% (inactive)
12,Cc1oc2ncnc(Nc3ccccc3)c2c1C(=O)NCCO,64.9% (inactive)
13,COc1cc(/C=C/C(=O)c2cccc(Nc3nc(Nc4ccccc4)nc(Nc4ccccc4)n3)c2)cc(OC)c1OC,9.01% (active)
14,CCSc1nnc(NC(=O)COc2ccc(Cl)cc2C)s1,108% (inactive)
15,O=C(N/N=C/c1ccc(F)cc1)c1ccc(C(F)(F)F)nc1Nc1cccc(C(F)(F)F)c1,-37.2% (active)
16,CCn1nc(-c2ccc(C(=O)OC)cc2)nc2c(=O)n(C)c(=O)nc1-2,132% (inactive)
17,CC(C)(C)c1ccc(Cn2cc(CSc3nc4ccccc4s3)nn2)cc1,93.7% (inactive)
18,O=C1CC(c2cccc(-c3cccnc3)c2)=Nc2ccc(Br)cc2N1,41.6% (inactive)
19,NNC(=O)Nc1ccccc1,102% (inactive)

row,Structure (SMILES),growth
1,Cn1cc(-c2csc(-c3cn(CCCN4CCCCC4)c4ccc(F)cc34)n2)c2cccnc21,56.3% (inactive)
2,O=C1c2ccccc2C(c2ccccc2)C1c1ccccc1 (stereo not given),76.4% (inactive)
3,N#Cc1cnn2c(-c3ccc(Cl)cc3)nc(NC3CC3)nc12,98.2% (inactive)
4,CN1CCC(c2ccccc2)(c2ccccc2)C(=O)C1,90.8% (inactive)
5,CCc1nc2cc(/C=C/C(=O)NO)ccc2c(=O)n1CCc1ccc(F)cc1,-7.3% (active)
6,N#CC(C#N)=C/C=C/c1cccc([N+](=O)[O-])c1,-10.5% (active) and -9.74% (active)
7,COc1cc(C2NC(=O)c3ccccc3N2)ccc1OCCCCCOc1c(OC)cc(C2=NOC(c3cc(OC)c(OC)c(OC)c3)C2)cc1OC (stereo not given),68.3% (inactive)
8,Cn1cnc([N+](=O)[O-])c1Sc1ncnc2nc[nH]c12,73.5% (inactive) and 91.7% (inactive)
9,CCOc1ccc(NC(=S)N2CCC(CCCC3CCN(C(=S)Nc4ccc(OCC)cc4)CC3)CC2)cc1,68.9% (inactive)
10,CCOC(=O)C1CC(=O)c2cc(OC)c(OC)cc2C1 (stereo not given),97.6% (inactive)
11,Cc1ccc(-n2c(-c3cc4c([nH]c5ccccc54)c(-c4cccc(O)c4)n3)n[nH]c2=S)cc1,2.59% (active)
12,Cc1c2c(cc[n+]1Cc1ccc(F)cc1)c1ccc(OCc3cccc(F)c3)cc1n2Cc1cccc(F)c1,-49.3% (active)
13,COc1cccc(CCC2CCCN(c3cc(C)nc(N)n3)C2)c1 (stereo not given),1.26% (active)
14,CC1OS(=O)OC1C (stereo not given),96.3% (inactive) and 89.9% (inactive)
15,OCCNCCCOc1ccc2ncnc(Nc3ccc(Oc4cccc(C(F)(F)F)c4)c(Cl)c3)c2c1,-31.3% (active)
16,Cc1cccc(/C=C\C(=O)c2ccccc2)c1,98.8% (inactive) and 58.7% (inactive)
17,NS(=O)(=O)c1ccc(C2C3=C(CCCC3=O)OC3=C2C(=O)c2ccccc2C3=O)cc1 (stereo not given),-40.5% (active)
18,CCN(CC)c1ccc(\C=N/N=C(N)/C(N)=N\N=C/c2ccc(N(CC)CC)cc2)cc1,112% (inactive)
19,O=C(CNc1c(Cl)cccc1Cl)Nc1ccc(-c2nc3ccccc3s2)cc1,70.7% (inactive)

# Same assay, conditions: 100 µM
row,Structure (SMILES),growth
1,CC(=O)/C=C/c1ccc(OCc2ccc(C(C)(C)C)cc2)cc1,-32.4% (active)
